Among the data in the supplement of paper PMC9254222 are Renilla luciferase signal values, retold here.

The test system of this experiment is HEK293T (UBE3A T485A transfected, BAR Wnt reporter). The experiment in a line: Renilla luciferase signal (cell health) relative to plate median (fold (linear ratio)); higher = higher Renilla signal. To be noted: 24 h. In short, it runs like this: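 Using Fugene 6, HEK293T cells in white 384-well plates (4500 cells/well; DMEM, 10% FBS, 37°C, 5% CO2) were transfected with a BAR firefly luciferase Wnt reporter, TK-Renilla and an expression plasmid. After four hours, robots dosed the chemicals at 0.01–100 uM, and a Dual-Glo luciferase readout followed 24 h later. Per-plate median-centred firefly/Renilla ratios gave Wnt activity, while per-plate median-centred raw Renilla signals gave cell health. Four biological replicates were averaged.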

Molecules are shown by their SMILES. The full ranking holds about 1,100 compounds; the median of “Renilla luciferase signal (cell health) relative to plate median” is about 0.97, and the highest 2% start at about 1.6. Only a selection was taken, and the highest values are over-represented in it overall.

`CN(Cc1cnc2nc(N)nc(N)c2n1)c1ccc(C(=O)N[C@@H](CCC(=O)O)C(=O)O)cc1` [Methotrexate]: the Renilla luciferase signal was found to be 0.13 (concentration: 0.1 uM), 0.0382 (concentration: 1 uM), 0.0865 (concentration: 10 uM) and 0.087 (concentration: 100 uM).
Regarding `Cc1c(C)c2c(c(C)c1O)CCC(C)(CCCC(C)CCCC(C)CCCC(C)C)O2` (stereo not drawn) [Vitamin E (alpha-tocopherol)], the Renilla luciferase signal (concentration: 0.01 uM) turned out to be 1.15; the Renilla luciferase signal (concentration: 0.1 uM) came out at 1.02; the Renilla luciferase signal (concentration: 1 uM) turned out to be 0.963; the Renilla luciferase signal (concentration: 10 uM) is 1.28; the Renilla luciferase signal (concentration: 100 uM) turned out to be 1.99.
For the molecule `Cc1ccc2oc(CN(Cc3ccccc3)C(=O)Nc3c(F)cc(F)cc3F)c(-c3ccc(Cl)cc3)c2c1`, the Renilla luciferase signal runs as follows: (concentration: 0.1 uM) 0.953; (concentration: 1 uM) 0.858; (concentration: 10 uM) 0.846; (concentration: 100 uM) 0.482.
`Cc1cc(NC(=O)C(=O)O)cc(C)c1Oc1ccc(O)c2c1CCC2`: the Renilla luciferase signal (concentration: 0.1 uM) worked out at 1.12, the Renilla luciferase signal (concentration: 1 uM) turned out to be 1.12, the Renilla luciferase signal (concentration: 10 uM) is 0.767 and the Renilla luciferase signal (concentration: 100 uM) was 1.03.
Take `COCCOCCOC` [Bis(2-methoxyethyl) ether]: the Renilla luciferase signal came out at 1.08 (concentration: 0.1 uM), 1.3 (concentration: 1 uM), 1.34 (concentration: 10 uM) and 1.31 (concentration: 100 uM).
With `O=C(O)c1cc(/N=N/c2ccc(S(=O)(=O)Nc3ccccn3)cc2)ccc1O` [Sulfasalazine], the Renilla luciferase signal came to 0.788 (concentration: 0.1 uM), 0.885 (concentration: 1 uM), 0.691 (concentration: 10 uM) and 0.277 (concentration: 100 uM).
On to `CO[C@@H]1COCC[C@@H]1[NH2+][C@@H]1CC[C@@](C(=O)N2CCc3ncc(C(F)(F)F)cc3C2)(C(C)C)C1.O=C([O-])CCC(=O)O`, for which the Renilla luciferase signal runs as follows: (concentration: 0.1 uM) 0.901; (concentration: 1 uM) 1.1; (concentration: 10 uM) 0.9; (concentration: 100 uM) 1.08.
For the molecule `CCOC(=O)C(C)Oc1ccc(Oc2cnc3cc(Cl)ccc3n2)cc1` (configuration not stated) [Quizalofop-ethyl], the Renilla luciferase signal turned out to be 1.1 (concentration: 0.01 uM); 0.758 (concentration: 0.1 uM); 0.993 (concentration: 1 uM); 0.953 (concentration: 10 uM); 1.88 (concentration: 100 uM).
Turning to `CCOc1cccc(-n2cc(C(=O)N3CCN(c4cc(C(=O)[O-])c5ccccc5c4)CC3)nc2-c2ccc(C)cc2)c1.[Na+]`, the Renilla luciferase signal (concentration: 0.1 uM) stood at 0.869, the Renilla luciferase signal (concentration: 1 uM) stood at 0.966, the Renilla luciferase signal (concentration: 10 uM) was found to be 0.903 and the Renilla luciferase signal (concentration: 100 uM) was found to be 0.0785.
`O=C(Nc1ccc(Cl)cc1)Nc1ccc(Cl)c(Cl)c1` [Triclocarban]: the Renilla luciferase signal is, setting by setting: (concentration: 0.1 uM) 1; (concentration: 1 uM) 0.895; (concentration: 10 uM) 0.408; (concentration: 100 uM) 0.021.
Take `CC(=O)OC1CC(C)OC(C)O1` (configuration not stated) [Dimethoxane]: the Renilla luciferase signal by setting is: (concentration: 0.1 uM) 1.23; (concentration: 1 uM) 1.1; (concentration: 10 uM) 1.26; (concentration: 100 uM) 1.63.
With `CN(C)CCOC(c1ccccc1)c1ccccc1.Cl` [Diphenhydramine hydrochloride], the Renilla luciferase signal (concentration: 0.1 uM) turned out to be 0.825, the Renilla luciferase signal (concentration: 1 uM) was 0.842, the Renilla luciferase signal (concentration: 10 uM) amounted to 0.836 and the Renilla luciferase signal (concentration: 100 uM) was found to be 0.491.
For `C#C[C@]1(O)CC[C@H]2[C@@H]3CCC4=CC(=O)CC[C@@H]4[C@H]3CC[C@@]21C` [Norethindrone], the Renilla luciferase signal runs as follows: (concentration: 0.1 uM) 0.942; (concentration: 1 uM) 0.982; (concentration: 10 uM) 0.94; (concentration: 100 uM) 0.294.
The matching figures for `CC1(C)C(=O)N(Cl)C(=O)N1Cl` [1,3-Dichloro-5,5-dimethylhydantoin]: 0.99, 1.06, 1.04 and 0.988.
Turning to `CCOC(=O)COc1cc(-n2ncc(C(F)(F)F)c(C)c2=O)c(F)cc1Cl` [Flufenpyr-ethyl], the Renilla luciferase signal was found to be 1.2 (concentration: 0.01 uM); 0.957 (concentration: 0.1 uM); 1.07 (concentration: 1 uM); 1.03 (concentration: 10 uM); 1.51 (concentration: 100 uM).
With `CC=Cc1ccc(O)c(OC)c1` [Isoeugenol], the Renilla luciferase signal by setting is: (concentration: 0.1 uM) 0.954; (concentration: 1 uM) 1.01; (concentration: 10 uM) 0.993; (concentration: 100 uM) 0.945.
